A selection: hits, their analogues and other compounds. The true share with any hit is near 3.5%.
HSP90 refold inh = blocks HSP90-mediated luciferase refolding in reticulocyte lysate. Rabbit reticulocyte lysate, luciferase refolding luminescence, 3 h. 290,000 tested, 0.91% active. inhibition, % at 5.6 µM. AID 1789;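 active = inhibition above the screen-wide mean plus 3 SD, computed separately per campaign, cut at about 16% in these data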;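 also: 0% = DMSO wells and 100% = 60 µM geldanamycin wells; inhibitors lower the luminescence because luciferase stays unfolded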
TROY signal inh = TROY signaling inhibition. Q293 LMP1-TROYcd NF-kB luciferase reporter, 4 h. inhibition, % at 10 µM. 360,000 tested, 0.98% active. AID 1347056;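 active = compounds whose plate-normalised and pattern-corrected inhibition of the luciferase reporter signal at the single screening dose is 50% or more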
TWEAK Fn14 block = TWEAK-Fn14 signaling inhibition. TWEAK-stimulated Fn14 reporter cells, luciferase luminescence, 8 h. inhibition, % at 10 µM. 360,000 tested, 2% active; in the data active = inhibition above about 50%
PPC-1+TRAIL kill = kills PPC-1 cancer cells in the presence of TRAIL | PPC-1 cells + TRAIL, ATPLite viability luminescence | cell killing (% activity), % at 4 µM or 5 µM | 220,000 tested, 0.41% active;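 active = cell killing above 50% in the first pass at 4 µM, then a duplicate retest at 5 µM averaging 50% or more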;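 also: plate controls were cells with TRAIL plus DMSO for no effect and medium-only wells lacking cells for full effect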
TRAIL sens C8 = caspase-8 TRAIL sensitization; NB7+C8 cells + TRAIL, ATPlite viability luminescence; inhibition (viability loss, TRAIL sensitization), % at 10 µM; 360,000 tested, 1% active; AID 624354;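 active = compounds causing at least 50% loss of cell viability in the single-dose screen, relative to plate controls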
Platelet DG rel = platelet dense granule release activity; human platelet-rich plasma, SFLLRN dense granule ATP release, luminescence; 300,000 tested, 0.22% active; inhibition, %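 (compounds screened at 7.5 µM in platelet-rich plasma)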;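 active = mean replicate score, as percent of positive control, at or above 50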
HSP90 inh confirm = confirmation of HSP90 inhibitors | rabbit reticulocyte lysate, luciferase refolding luminescence, 3 h | 2,300 tested, 64% active | AID 1846 | inhibition, % at 5.9 µM | shares compounds with HSP90 refold inh; in the data active = inhibition above about 18%;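 also: 0% = vehicle wells and 100% = reference inhibitor wells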
luciferase ctr = counter-screen for HSP90 inhibitors: inhibitors of firefly luciferase; 2,300 tested, 48% active; shares compounds with HSP90 refold inh; inhibition, % at 5.9 µM; AID 1847; purified native firefly luciferase, luminescence;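 active = inhibition above the mean inhibition of all tested sample wells plus 3 SD, cut at about 10% in these data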;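 also: 0% = DMSO with luciferase and 100% = wells lacking luciferase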
Target sequence (P08659 whole entry, looked up): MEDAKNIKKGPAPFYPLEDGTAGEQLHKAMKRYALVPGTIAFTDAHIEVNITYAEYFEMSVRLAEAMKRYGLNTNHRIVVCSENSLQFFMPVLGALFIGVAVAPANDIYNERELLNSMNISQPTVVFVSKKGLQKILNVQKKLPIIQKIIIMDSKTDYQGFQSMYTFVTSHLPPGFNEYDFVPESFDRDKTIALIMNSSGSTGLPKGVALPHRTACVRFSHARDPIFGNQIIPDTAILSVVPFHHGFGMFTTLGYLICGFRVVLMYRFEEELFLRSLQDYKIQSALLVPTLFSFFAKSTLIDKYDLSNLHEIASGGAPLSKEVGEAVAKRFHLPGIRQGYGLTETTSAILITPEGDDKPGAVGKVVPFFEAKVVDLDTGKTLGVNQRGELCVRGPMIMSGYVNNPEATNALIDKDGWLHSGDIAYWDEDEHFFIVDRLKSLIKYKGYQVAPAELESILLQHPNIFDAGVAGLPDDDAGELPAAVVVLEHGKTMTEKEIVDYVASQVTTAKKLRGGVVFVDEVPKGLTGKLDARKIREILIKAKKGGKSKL
* = called active by the depositor.

What do the screens show for `c1ccc(-c2nn3c(Cn4nnc5ccccc54)nnc3s2)nc1`?
HSP90 refold inh: 6.3; TROY signal inh: 0.0; TWEAK Fn14 block: -0.5; PPC-1+TRAIL kill: 11.2; TRAIL sens C8: 17.2; Platelet DG rel: 3.3

What do the screens show for `COc1ccc(C(=O)NCCn2ccc3ccccc32)c(OC)c1`?
HSP90 refold inh: 37.6*; TROY signal inh: -23.1; TWEAK Fn14 block: 29.6; PPC-1+TRAIL kill: 13.2; TRAIL sens C8: -17.5; Platelet DG rel: 5.1; HSP90 inh confirm: 15.8; luciferase ctr: -9.4

What do the screens show for `CCC(C)c1ccc(OCc2ccc(C(=O)OC)o2)cc1` (stereo not drawn)?
HSP90 refold inh: 25.6*; TROY signal inh: -56.3; TWEAK Fn14 block: -45.9; PPC-1+TRAIL kill: -4.9; TRAIL sens C8: -2.5; Platelet DG rel: 7.9; HSP90 inh confirm: 65.0*; luciferase ctr: -22.4

How did Cc1cc(-c2csc(NC(=O)c3ccc(S(=O)(=O)N(C)C)cc3)n2)c(C)n1-c1ccccc1 do in these assays?
HSP90 refold inh: 21.6*; TROY signal inh: -10.5; TWEAK Fn14 block: 17.0; PPC-1+TRAIL kill: 11.3; TRAIL sens C8: -2.7; Platelet DG rel: 1.5; HSP90 inh confirm: 40.9*; luciferase ctr: -1.6

What do the screens show for `Cc1ccnc2nc(C(=O)OCC(=O)N(C)C3CCCCC3)nn12`?
TROY signal inh: 0.1; TWEAK Fn14 block: 0.8; TRAIL sens C8: -25.6

What do the screens show for `CSc1nc2cc(C)nn2c(-c2ccccc2)c1C#N`?
HSP90 refold inh: 8.6; TROY signal inh: -1.2; TWEAK Fn14 block: -1.6; PPC-1+TRAIL kill: -4.9; TRAIL sens C8: -0.3; Platelet DG rel: 6.3

What do the screens show for `COc1ccc(OCc2cccc(C(=O)NN)c2)cc1`?
HSP90 refold inh: 43.9*; TROY signal inh: -55.1; TWEAK Fn14 block: -30.5; PPC-1+TRAIL kill: 26.1; TRAIL sens C8: 33.5; Platelet DG rel: 19.7; HSP90 inh confirm: 54.1*; luciferase ctr: 30.3*

Results for Cc1cc(NC(=O)/C=C/c2ccc(F)cc2)n(-c2nc3ccccc3[nH]2)n1 ?
HSP90 refold inh: -3.0; TROY signal inh: -55.5; TWEAK Fn14 block: -38.7; PPC-1+TRAIL kill: 45.0; TRAIL sens C8: 43.8; Platelet DG rel: -4.7

How did Nc1cccc2c1C(=O)N(CCOc1ccccc1F)C2=O do in these assays?
HSP90 refold inh: 29.6*; TROY signal inh: 18.6; TWEAK Fn14 block: 58.6*; TRAIL sens C8: -0.6; Platelet DG rel: 5.7; HSP90 inh confirm: 51.4*; luciferase ctr: 45.3*

Results for O=C(O)c1cc(N/N=C/C(Cl)=C/c2ccccc2)ccc1Cl ?
HSP90 refold inh: 48.4*; TROY signal inh: -79.7; TWEAK Fn14 block: 8.2; PPC-1+TRAIL kill: 16.2; TRAIL sens C8: 17.1; Platelet DG rel: 1.2; HSP90 inh confirm: 89.5*; luciferase ctr: 80.3*

How did CC(=O)Nc1cccc(C(=O)/C=C/c2ccc(/C=C/C(=O)c3cccc(NC(C)=O)c3)cc2)c1 do in these assays?
HSP90 refold inh: 1.9; PPC-1+TRAIL kill: 49.1; Platelet DG rel: -5.1

How did Cc1ccc2c(c1)Oc1ccc(NC(=O)CCl)cc1C(=O)N2 do in these assays?
HSP90 refold inh: 4.4; TROY signal inh: -14.0; TWEAK Fn14 block: 46.0; PPC-1+TRAIL kill: 5.3; TRAIL sens C8: 22.3; Platelet DG rel: -3.2

What do the screens show for `CN(C)c1ccc(/C=N/Nc2cccc(C(=O)O)c2)cc1`?
HSP90 refold inh: 76.0*; TROY signal inh: -59.7; TWEAK Fn14 block: -13.9; TRAIL sens C8: 0.5; Platelet DG rel: 12.3; HSP90 inh confirm: 97.1*; luciferase ctr: 94.2*

How did O=C1NC(=O)/C(=C\c2ccc(OCc3cccc(C(=O)O)c3)c(Cl)c2)N1 do in these assays?
HSP90 refold inh: 30.8*; TROY signal inh: -72.1; TWEAK Fn14 block: -21.4; PPC-1+TRAIL kill: 9.6; TRAIL sens C8: 7.0; Platelet DG rel: 3.4; HSP90 inh confirm: 45.2*; luciferase ctr: 49.6*

What do the screens show for `COC(=O)c1ccc(N=Nc2c(C)[nH]n(-c3ccccc3)c2=O)cc1`?
HSP90 refold inh: 25.9*; TROY signal inh: 2.5; TWEAK Fn14 block: -10.2; TRAIL sens C8: -7.4; Platelet DG rel: 3.6; HSP90 inh confirm: 30.1*; luciferase ctr: -3.7

How did CCCNC(=O)C1(C)CCN1C(=O)Cc1ccc(C(C)C)cc1 (stereo not drawn) do in these assays?
TROY signal inh: -11.0; TWEAK Fn14 block: -2.0; TRAIL sens C8: 1.0

Results for CCCCOc1ccc(SCCCN2CCOCC2)cc1 ?
TROY signal inh: -3.8; TWEAK Fn14 block: 0.3; TRAIL sens C8: -4.0

Results for CCSc1nnc(NC(=O)CSc2nc3c(cc2C#N)CCCC3)s1 ?
HSP90 refold inh: 3.6; TROY signal inh: -40.4; TWEAK Fn14 block: -0.3; PPC-1+TRAIL kill: 30.8; TRAIL sens C8: 38.9; Platelet DG rel: 0.0

What do the screens show for `COc1cccc(C(=O)c2cn(CC(=O)NCc3ccco3)c3nc(C)ccc3c2=O)c1`?
HSP90 refold inh: 1.4; TROY signal inh: -3.1; TWEAK Fn14 block: 8.2; TRAIL sens C8: -7.6; Platelet DG rel: -7.2

What do the screens show for `Cc1ccc(NC(=O)Cc2c(C(=O)O)n(C)c3ccccc23)cc1F`?
HSP90 refold inh: 2.5; TROY signal inh: 11.6; TWEAK Fn14 block: -9.7; PPC-1+TRAIL kill: 19.8; TRAIL sens C8: -6.3; Platelet DG rel: -5.2

How did COc1ccc(CCNC(=O)c2cc(-c3cc(Cl)cc(Cl)c3)oc2C)cc1 do in these assays?
HSP90 refold inh: 18.9*; TROY signal inh: 12.5; TWEAK Fn14 block: 7.5; PPC-1+TRAIL kill: -3.1; TRAIL sens C8: 1.5; Platelet DG rel: -5.0; HSP90 inh confirm: 6.4; luciferase ctr: -4.2

What do the screens show for `O=C(O)CSc1nnc(Cn2nnc3ccccc32)n1CCc1ccccc1`?
HSP90 refold inh: 25.3*; TROY signal inh: 2.3; TWEAK Fn14 block: 11.1; PPC-1+TRAIL kill: 3.1; TRAIL sens C8: -7.8; Platelet DG rel: 3.0; HSP90 inh confirm: -7.6; luciferase ctr: -4.9

Results for Cc1cccnc1NC(=O)CN1C(=O)COc2ccc(Cl)cc21 ?
HSP90 refold inh: 18.4*; TROY signal inh: -3.3; TWEAK Fn14 block: 0.9; TRAIL sens C8: 1.3; Platelet DG rel: -6.1; HSP90 inh confirm: 2.9; luciferase ctr: -3.4

What do the screens show for `C=C(C)C(=O)N1CC2(CC(c3cccc(NC(=O)CCCCC)c3)=NO2)C[C@H]1C(N)=O` (stereo partly drawn)?
TROY signal inh: -16.6; TWEAK Fn14 block: -4.1; PPC-1+TRAIL kill: 6.8; TRAIL sens C8: -11.6; Platelet DG rel: 1.2

How did C=CCOc1ccc(C(=O)Nc2ccccc2C(=O)NCc2cccnc2)cc1 do in these assays?
HSP90 refold inh: -1.5; TROY signal inh: 4.4; TWEAK Fn14 block: 2.9; TRAIL sens C8: 18.0; Platelet DG rel: 2.5

Results for Cc1c(C(=O)Nc2ccc3c(c2)OCCO3)cnn1C ?
HSP90 refold inh: 34.9*; TROY signal inh: 73.5*; TWEAK Fn14 block: 91.3*; TRAIL sens C8: 9.6; Platelet DG rel: 8.7; HSP90 inh confirm: 56.8*; luciferase ctr: 60.3*

What do the screens show for `COc1cc(/C=N/NS(=O)(=O)c2ccc(C)cc2)ccc1OCc1cccc(C(=O)O)c1`?
HSP90 refold inh: 46.2*; TROY signal inh: -29.7; TWEAK Fn14 block: -31.5; PPC-1+TRAIL kill: 6.9; TRAIL sens C8: 16.3; Platelet DG rel: -4.5; HSP90 inh confirm: 1.1; luciferase ctr: -9.8
